Reference: paper PMC6602471
The full ranking holds about 1,300 sequences; the median of “log fluorescence intensity” is about 8.3, and the highest 2% start at about 12. The entries come from a sample that favours the highest values as a whole.

These sequences were tested against T1, ETS1 (Homo sapiens, UniProt P14921 1-441) (assay: custom PBM; custom protein-binding microarray; buffer, salt, pH and temperature not stated; high values mean tight binding). Conditions: dsDNA, one strand shown.
T1 sequence: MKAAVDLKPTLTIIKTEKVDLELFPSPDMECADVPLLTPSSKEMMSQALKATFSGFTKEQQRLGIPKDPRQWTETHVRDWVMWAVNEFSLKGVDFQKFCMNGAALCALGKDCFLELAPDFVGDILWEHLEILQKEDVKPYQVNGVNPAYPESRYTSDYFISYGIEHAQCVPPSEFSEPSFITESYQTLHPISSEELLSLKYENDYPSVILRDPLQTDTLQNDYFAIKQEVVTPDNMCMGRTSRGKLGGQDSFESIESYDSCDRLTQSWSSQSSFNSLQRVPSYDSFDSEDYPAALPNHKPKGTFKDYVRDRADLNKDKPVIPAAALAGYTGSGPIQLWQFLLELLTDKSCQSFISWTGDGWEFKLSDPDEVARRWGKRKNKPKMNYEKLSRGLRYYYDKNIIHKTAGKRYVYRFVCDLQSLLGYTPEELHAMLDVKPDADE

Row | Sequence | binding signal
1 | CGGAAGTGTCTTAAACGTCGGATATCCGGTTCTTCTGTCTTGATTCGCTTGACGCTGCTG | 11.6 log fluorescence intensity
2 | TGTCGGGTAAGGGAATGTAGATCACGTGAATGTAAAGTCTTGATTCGCTTGACGCTGCTG | 8.34 log fluorescence intensity
3 | TAAAGGGAAGACGGTTGTGGTAGTTCCGGGTATTCAGTCTTGATTCGCTTGACGCTGCTG | 8.52 log fluorescence intensity
4 | TTAAGGGAAGACGGTTGTGGTAGTTCCGGGTATTAAGTCTTGATTCGCTTGACGCTGCTG | 8.48 log fluorescence intensity
5 | TAAAGGGAAGACGGTTGTGGTAGTTCCGGGTAGTAAGTCTTGATTCGCTTGACGCTGCTG | 8.59 log fluorescence intensity
6 | CAGAAGTGTCGTAAACGTCGGATATCCGGTTCTTCTGTCTTGATTCGCTTGACGCTGCTG | 12.1 log fluorescence intensity
7 | CGGAAGTGTCGTAAACGTCGCATATCCGGTTCTTCTGTCTTGATTCGCTTGACGCTGCTG | 12.2 log fluorescence intensity
8 | CGGAAGTGTCGTAAACTTCGGATATCCGGTTCTTCTGTCTTGATTCGCTTGACGCTGCTG | 11.9 log fluorescence intensity
9 | GTCTATAGGATCCCATCCAACACACGTGTTAAAATGGTCTTGATTCGCTTGACGCTGCTG | 8.42 log fluorescence intensity
10 | CGGAAGTGTCGTAGACGTCGGATATCCGGTTCTTCTGTCTTGATTCGCTTGACGCTGCTG | 11.7 log fluorescence intensity
11 | CAGCATAGGACTTCGTCCCTGAAGCAATTGATAACCGTCTTGATTCGCTTGACGCTGCTG | 8.36 log fluorescence intensity
12 | CGGAAGTGTCGTAAACGTCGGATATCCCGTTCTTCTGTCTTGATTCGCTTGACGCTGCTG | 8.7 log fluorescence intensity
13 | GGAACAAGGCCCAGGGTAACACCGGAAGTGGGCTTAGTCTTGATTCGCTTGACGCTGCTG | 11.9 log fluorescence intensity
14 | GCTGCTACGGTGCATACCCCACCGGATGTGACCCCGGTCTTGATTCGCTTGACGCTGCTG | 10.3 log fluorescence intensity
15 | GGGTATAGGATCCCATCCAACACACGTGTTAAAATGGTCTTGATTCGCTTGACGCTGCTG | 8.44 log fluorescence intensity
16 | CGGAAGTGTCGTAAACGTCGGATATCCGGTACTTCTGTCTTGATTCGCTTGACGCTGCTG | 11.8 log fluorescence intensity
17 | TAAAGGGAAGACGGTTGTGGTAGTTACGGGTATTAAGTCTTGATTCGCTTGACGCTGCTG | 8.37 log fluorescence intensity
18 | AGGAAGTGTCGTAAACGTCGGATATCCGGTTCTTCTGTCTTGATTCGCTTGACGCTGCTG | 12 log fluorescence intensity
19 | TCCGGCTACCAGCTCCACCCACTTCAGGCCTTGTAGGTCTTGATTCGCTTGACGCTGCTG | 8.36 log fluorescence intensity
20 | GGAAAAACGCCCAGGGTAACACCGGAAGTGGGCTTAGTCTTGATTCGCTTGACGCTGCTG | 12.1 log fluorescence intensity
21 | CGGAAGTGTCGTAAACGTCGGACATCCGGTTCTTCTGTCTTGATTCGCTTGACGCTGCTG | 12.6 log fluorescence intensity
22 | CAGCATAGGACTTCCTCCCTGAAGCAATTGATAACCGTCTTGATTCGCTTGACGCTGCTG | 12.7 log fluorescence intensity
23 | CCGAAGTGTCGTAAACGTCGGATATCCGGTTCTTCTGTCTTGATTCGCTTGACGCTGCTG | 12 log fluorescence intensity
24 | CGGAAGTGTCGGAAACGTCGGATATCCGGTTCTTCTGTCTTGATTCGCTTGACGCTGCTG | 12.8 log fluorescence intensity
25 | TAAAGGGAAGACGGTTGTGGTAGTTCCGGTTATTAAGTCTTGATTCGCTTGACGCTGCTG | 9.95 log fluorescence intensity
26 | CGGAAGTGTCGTAAACGTCGGATATCCGGTCCTTCTGTCTTGATTCGCTTGACGCTGCTG | 12.1 log fluorescence intensity

Row | Sequence | binding signal
27 | TGTCGGGTAAGGGAATGTAGATGACGTGAATGAAAAGTCTTGATTCGCTTGACGCTGCTG | 8.36 log fluorescence intensity
28 | GGAAAAAGCCCCAGGGTAACACCGGAAGTGGGCTTAGTCTTGATTCGCTTGACGCTGCTG | 12.1 log fluorescence intensity
29 | GCTGCTGCGGTACATACCCCACCGGATGTGACCCCGGTCTTGATTCGCTTGACGCTGCTG | 10.5 log fluorescence intensity
30 | CACTGACTTATATATGCGAATGCACATGAATAGACCGTCTTGATTCGCTTGACGCTGCTG | 8.35 log fluorescence intensity
31 | GGAAAAAGGCCCACGGTAACACCGGAAGTGGGCTTAGTCTTGATTCGCTTGACGCTGCTG | 12.2 log fluorescence intensity
32 | GGAAAAAGGCCCAGGGTAACAGCGGAAGTGGGCTTAGTCTTGATTCGCTTGACGCTGCTG | 10.2 log fluorescence intensity
33 | CGGAAGCGTCGTAAACGTCGGATATCCGGTTCTTCTGTCTTGATTCGCTTGACGCTGCTG | 11.8 log fluorescence intensity
34 | CGGAACTGTCGTAAACGTCGGATATCCGGTTCTTCTGTCTTGATTCGCTTGACGCTGCTG | 11.8 log fluorescence intensity
35 | GGGAAGTGTCGTAAACGTCGGATATCCGGTTCTTCTGTCTTGATTCGCTTGACGCTGCTG | 11.9 log fluorescence intensity
36 | GGAAAAAGGCCCAGGGTAAGACCGGAAGTGGGCTTAGTCTTGATTCGCTTGACGCTGCTG | 12 log fluorescence intensity
37 | GATTAATTTCTGCCCTTATTCGTACGTGCCATAACAGTCTTGATTCGCTTGACGCTGCTG | 8.36 log fluorescence intensity
38 | GTGTATAGGATCCCATCGAACACACGTGTTAAAATGGTCTTGATTCGCTTGACGCTGCTG | 8.36 log fluorescence intensity
39 | CGGAAGTGTCGTAAACGTCGGATATCCGGTTATTCTGTCTTGATTCGCTTGACGCTGCTG | 12.1 log fluorescence intensity
40 | TAAAGGCAAGACGGTTGTGGTAGTTCCGGGTATTAAGTCTTGATTCGCTTGACGCTGCTG | 8.32 log fluorescence intensity
41 | CGGAAGTGTCGTAAACGTCCGATATCCGGTTCTTCTGTCTTGATTCGCTTGACGCTGCTG | 12.2 log fluorescence intensity
42 | GATTAATTTCTGCCCTTTTTCGCACGTGCCATAACAGTCTTGATTCGCTTGACGCTGCTG | 8.42 log fluorescence intensity
43 | TAAAGGGAAGACGGTTGTAGTAGTTCCGGGTATTAAGTCTTGATTCGCTTGACGCTGCTG | 8.81 log fluorescence intensity
44 | GGAAAAAGGCCCAGGGTAACACCGGAAGTGGGGTTAGTCTTGATTCGCTTGACGCTGCTG | 12 log fluorescence intensity
45 | CGGAAGTGTCGTAAACGTCGGATATCCGGTTCTCCTGTCTTGATTCGCTTGACGCTGCTG | 11.8 log fluorescence intensity
46 | TACTGACATATATATGCGAATGCACATGAATAGACCGTCTTGATTCGCTTGACGCTGCTG | 8.43 log fluorescence intensity
47 | CGGAAGTGTCGTAAACGTCGGATATCCGGTTCTGCTGTCTTGATTCGCTTGACGCTGCTG | 11.8 log fluorescence intensity
48 | TGGAAGTGTCGTAAACGTCGGATATCCGGTTCTTCTGTCTTGATTCGCTTGACGCTGCTG | 11.9 log fluorescence intensity
49 | GGCAAAAGGCCCAGGGTAACACCGGAAGTGGGCTTAGTCTTGATTCGCTTGACGCTGCTG | 11.7 log fluorescence intensity
50 | GGAAAAAGGCCCATGGTAACACCGGAAGTGGGCTTAGTCTTGATTCGCTTGACGCTGCTG | 11.9 log fluorescence intensity
51 | GGAAAAAGGCCCAGCGTAACACCGGAAGTGGGCTTAGTCTTGATTCGCTTGACGCTGCTG | 11.9 log fluorescence intensity
52 | CGGAAGTGTCGAAAACGTCGGATATCCGGTTCTTCTGTCTTGATTCGCTTGACGCTGCTG | 12 log fluorescence intensity
